The results in this text go back to the supplement of paper PMC3334620.

Whole data set: some 33,000 sequences, median “E-score (-0.5 to 0.5)” near -0.035, cut for the highest 2% near 0.35. Many of the other results were omitted from the sample, so the highest values are more common in it than they were.

In the assay the target is T1, Pdr3 (UniProt P33200).
T1 sequence: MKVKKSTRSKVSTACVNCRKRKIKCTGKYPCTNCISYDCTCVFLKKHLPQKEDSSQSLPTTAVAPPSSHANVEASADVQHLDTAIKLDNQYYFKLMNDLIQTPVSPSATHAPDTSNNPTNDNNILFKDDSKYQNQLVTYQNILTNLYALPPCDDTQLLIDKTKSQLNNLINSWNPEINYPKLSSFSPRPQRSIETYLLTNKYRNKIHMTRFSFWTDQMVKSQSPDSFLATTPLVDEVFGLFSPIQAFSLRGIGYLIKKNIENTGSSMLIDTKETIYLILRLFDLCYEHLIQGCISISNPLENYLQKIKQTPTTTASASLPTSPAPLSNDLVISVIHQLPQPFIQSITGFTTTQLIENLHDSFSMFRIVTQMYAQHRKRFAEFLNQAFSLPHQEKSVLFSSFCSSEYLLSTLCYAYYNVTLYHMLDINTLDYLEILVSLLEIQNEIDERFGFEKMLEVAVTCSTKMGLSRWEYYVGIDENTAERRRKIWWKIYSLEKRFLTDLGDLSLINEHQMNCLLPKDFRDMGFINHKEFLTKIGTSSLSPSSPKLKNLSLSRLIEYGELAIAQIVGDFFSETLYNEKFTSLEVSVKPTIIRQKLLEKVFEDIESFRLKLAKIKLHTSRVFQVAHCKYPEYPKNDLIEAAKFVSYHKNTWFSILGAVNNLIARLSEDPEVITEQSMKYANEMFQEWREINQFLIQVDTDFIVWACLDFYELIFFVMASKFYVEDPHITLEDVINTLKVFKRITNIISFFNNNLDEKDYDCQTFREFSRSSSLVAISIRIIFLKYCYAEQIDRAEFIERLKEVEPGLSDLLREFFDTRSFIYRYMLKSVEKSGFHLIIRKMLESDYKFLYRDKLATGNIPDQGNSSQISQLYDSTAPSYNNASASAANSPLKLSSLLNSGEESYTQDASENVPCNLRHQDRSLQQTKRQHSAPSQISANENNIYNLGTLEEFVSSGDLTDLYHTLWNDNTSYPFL
As to the kind of experiment: PBM E-score (8-mer binding enrichment) (E-score (-0.5 to 0.5)); higher = stronger / more preferred TF binding. To be noted: protein concentration: 200 nM; construct: GST-full length. Here is the method: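 Universal 'all 10-mer' protein binding microarrays (Agilent AMADID 015681) probed with GST-tagged S. cerevisiae TFs (full-length or DBD) made by in vitro transcription/translation (PURExpress), about 100-200 nM. Bound TF was detected with fluorescent anti-GST. Each ungapped 8-mer (which stands for itself and its reverse complement) is scored by the PBM enrichment score (E-score), a modified Wilcoxon-Mann-Whitney statistic from -0.5 to +0.5, computed with the Universal PBM Analysis Suite. Scale: above 0.35 generally sequence-specific binding.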
On to GGTTCCGA, for which the “PBM E-score” value worked out at 0.476.
In the case of GCTACTGA, the “PBM E-score” value was determined as 0.00622.
CTGGATTC: the “PBM E-score” value was 0.105.
On to AATGCCGG, for which the “PBM E-score” value stood at 0.308.
For TGCGGGAA, the “PBM E-score” value was 0.313.
For the sequence AGAGCGGA, the “PBM E-score” value was determined as 0.229.
ATATCCGA: the “PBM E-score” value came out at 0.346.
As to AGGAAGAG, the “PBM E-score” value was -0.0084.
For CCTAACTA the value was -0.0709; for GCGCCGTA, 0.251; for CATGGGAG, -0.124.
For CCTCAACC the value was -0.118; for AGTTTCCA, 0.0305.
For GTCACGCA, the “PBM E-score” value was -0.0717.
On to ATCCCGAA, for which the “PBM E-score” value was 0.308.
Take CGTTCGGA: the “PBM E-score” value was found to be 0.414.
For CTGTTCTC the value was -0.0802.
With AACGGTCA, the “PBM E-score” value came to 0.146.
With CCTGGAAG, the “PBM E-score” value was -0.203.
As to CTCCCGCA, the “PBM E-score” value was 0.145.
Regarding ATATTCCC, the “PBM E-score” value is 0.266.
For ACGGATCC, the “PBM E-score” value was 0.445.
The result for ACACGGAG reads 0.284; that for GTCCCCGA, 0.166.
Regarding ACTCCGCT, the “PBM E-score” value is 0.14.
For the sequence ACCGGAGA, the “PBM E-score” value is 0.353.
As for GCTCGTAC, the “PBM E-score” value was -0.126.
With ACCGGAAT, the “PBM E-score” value was 0.411.
As for GACGTATC, the “PBM E-score” value came out at -0.0675.
As for ACGCGGAC, the “PBM E-score” value was determined as 0.229.
CCCGGCGC: the “PBM E-score” value was 0.26.
In the case of CCCGGTGC, the “PBM E-score” value is 0.215.
In the case of CTTGACTA, the “PBM E-score” value was determined as -0.119.
Turning to CCGTCCCC, the “PBM E-score” value is 0.166.
Consider GGAAGATA, for which the “PBM E-score” value is 0.234.
For the sequence CCACGGGA, the “PBM E-score” value amounted to 0.325.
Take AGGAATAC: the “PBM E-score” value worked out at -0.2.
For TAAACGTA the value was -0.137; for ACTTTGAA, -0.202; for CTGGAATC, 0.02.
The result for CGGAACAG reads 0.466; that for ACCGGACC, 0.297; that for ACTCCGGA, 0.456.
Take CAGATCCC: the “PBM E-score” value was 0.0667.
GATCCGCA: the “PBM E-score” value is 0.319.
The result for CCCCGGCC reads 0.0967; that for CGCCGAGA, 0.228.
For CCCCGAAG, the “PBM E-score” value was 0.144.
The result for AGCGGCGA reads 0.197; that for CCCGCCCC, 0.357.
Turning to ACGGTGAA, the “PBM E-score” value is -0.0181.
Take ATCCGGAG: the “PBM E-score” value is 0.433.
Consider ATTAAGAG, for which the “PBM E-score” value was -0.0729.
Consider TATCGCGA, for which the “PBM E-score” value came out at 0.258.
For AATCCGGA the value was 0.455; for ATCCGGTA, 0.168; for GGGAATCA, 0.0382.
As to AGAGGGCG, the “PBM E-score” value was 0.126.
On to GCTCCGTA, for which the “PBM E-score” value was determined as 0.32.
The result for AACGCGGC reads 0.123; that for AGAGTAAC, 0.0157; that for GGATCGGA, 0.359.
Turning to CCGGGGCA, the “PBM E-score” value is 0.235.
For the sequence CCCGGACA, the “PBM E-score” value worked out at 0.362.
Turning to TACTGATA, the “PBM E-score” value came to 0.0935.
Turning to AGCGGACT, the “PBM E-score” value came to -0.0134.
Turning to GCTGCAAA, the “PBM E-score” value is -0.0739.
Turning to AGCCGGCG, the “PBM E-score” value came out at 0.372.
For the sequence GTCCGCAC, the “PBM E-score” value came out at 0.215.
With CATCTCCC, the “PBM E-score” value was 0.155.
For ACGGAAAG, the “PBM E-score” value amounted to 0.44.
Consider TTACCGAA, for which the “PBM E-score” value worked out at 0.105.
Take AACCGGAT: the “PBM E-score” value was 0.316.
For the sequence ACCTAAAG, the “PBM E-score” value worked out at -0.12.
For GCCTGGCC the value was 0.00694; for CGCGGTGC, 0.172.
With GTCGGCTA, the “PBM E-score” value was determined as 0.0468.
Consider GCCGGAAA, for which the “PBM E-score” value was found to be 0.42.
For ACCCGTTG, the “PBM E-score” value was 0.0389.
Consider CTTTCCTC, for which the “PBM E-score” value was -0.162.
For the sequence CCCGCGCA, the “PBM E-score” value was 0.288.
With GGAACTCC, the “PBM E-score” value was found to be 0.366.
For ACCGGGCG the value was 0.0259; for CGCCTGCC, -0.0358.
For ATCCGGGC the value was 0.386; for ATAATACA, 0.212.
In the case of CGGGAACG, the “PBM E-score” value came out at 0.285.
As for ACCGGTTG, the “PBM E-score” value amounted to 0.208.
For GGGAACGA, the “PBM E-score” value came out at 0.0381.
For AAGCGGAG, the “PBM E-score” value is 0.0882.
Regarding AGTGTTCG, the “PBM E-score” value was -0.0373.
Consider GCGCCCAC, for which the “PBM E-score” value is -0.0118.
Consider CAGCTTAC, for which the “PBM E-score” value was determined as -0.193.
Turning to ACGATTTC, the “PBM E-score” value was 0.051.
On to CAGCGCAG, for which the “PBM E-score” value stood at -0.00798.
In the case of GGCGGGAA, the “PBM E-score” value stood at 0.198.
As to ACCGGCAA, the “PBM E-score” value was 0.185.
For CGGAACGA, the “PBM E-score” value stood at 0.464.
With ACCCCGGG, the “PBM E-score” value turned out to be 0.376.
Take CTCTCGAA: the “PBM E-score” value stood at -0.197.
With ACGGGATA, the “PBM E-score” value stood at 0.38.
For CTTCCCGA the value was 0.291; for AGTGACTA, -0.132; for ACATGCGT, -0.265.
With CAACGGAA, the “PBM E-score” value is 0.47.
For GACAGAAC the value was 0.0194; for ATTCCGTA, 0.417.
With GTCTACCA, the “PBM E-score” value was -0.252.
With AGTTCAAT, the “PBM E-score” value was -0.139.
Take TAGCCGGA: the “PBM E-score” value came out at 0.372.
As for CCACCTTA, the “PBM E-score” value came to -0.0834.
